Out of some 48,000 compounds screened, about 13,000 (27%) showed an effect of 50% or more. The list shows a part of the results.
test system: Wolbachia pipientis; experiment: Anti-Wolbachia Cell-Based Screen; type: functional; set-up: scale not given: in the data most compounds retested in dose-response had high values; conditions: 5 µM

Row | Structure (SMILES) | Percent Effect [%]
1 | Cn1cnc(-c2nc(C(=O)NC3CC3)c3ccccn23)c1 | -8.322
2 | CC(CNc1cncc(-n2cccn2)n1)N(C)c1ccccc1 (stereo unspecified) | 0.6159
3 | CN(C)c1nc2c(c(N(C)C)n1)CCN(C(=O)CN1CCC(O)CC1)C2 | -41.67
4 | CCC(NCCn1cccn1)C(=O)Nc1cc(C)on1 (stereo unspecified) | -12.89
5 | C/C=C(/C)C(=O)NS(=O)(=O)c1ccc(C(F)(F)F)cc1 | -1.888
6 | Cc1cc(N[C@@H](CO)c2ccccc2)n2nc(C)c(C)c2n1 | -10.16
7 | Cc1ccc(C(=O)N2CCCCC2CNC(N)=O)cc1F (stereo unspecified) | 100.6
8 | O=C(NCCN1CCCCC1=O)C1CCC(=O)N(C2CCCC2)C1 (stereo unspecified) | -13.2
9 | CN1CCN(C(=O)NC2CC2)Cc2cccnc21.O=C(O)C(F)(F)F | -1.72
10 | CCOC(=O)[C@H]1[C@@H](O)C(=O)N(C)C12CCN(C(=O)c1ccccc1)CC2 | 113.3
11 | CS(=O)(=O)N1CCN(Cc2cccs2)CC(C(N)=O)C1 (stereo unspecified) | 99.35
12 | Cc1cccc(C(C(=O)N2CC(c3cccnc3)C2)N(C)C)c1 (stereo unspecified) | -9.21
13 | CN(c1ccc(F)c(F)c1)S(=O)(=O)c1cc(C(=O)O)cs1 | 2.683
14 | CNc1cc(C)nc(-c2cc(NC3CCNCC3)nc3[nH]ccc23)n1 | 81.74
15 | O=C1CC2(CCN(c3nncs3)C2)CN1c1ccc2c(c1)OCCO2 (stereo unspecified) | 105.6
16 | CCC(O)CNC(=O)c1cc(COc2ccc(OC)cc2Cl)[nH]n1 (stereo unspecified) | 4.505
17 | Cc1ccc(CNS(=O)(=O)CC2=NC(=O)n3cccc3C2=O)cc1 | 16.21
18 | CC(C)CN1CCCn2nc(CNC(=O)CCN)cc2C1 | -4.677
19 | Cc1ccccc1CC(C)(C)NC(=O)c1cccc(OCC(N)=O)c1 | -9.051
20 | Fc1ccc(-c2nc(CN3CCOC(Cn4cccn4)C3)co2)cc1 (stereo unspecified) | 92.05
21 | CNC(=O)CN1C(=O)CCC12CCCN(CCc1ccccc1)C2 (stereo unspecified) | -21.16
22 | COc1ccccc1OCCC(=O)N1CCCC1Cn1cccn1 (stereo unspecified) | 114.3

Row | Structure (SMILES) | Percent Effect [%]
23 | c1cncc(CN2CCC(c3csc4nccn34)CC2)c1 | 140.6
24 | O=C(NCc1cn2c(n1)CN(CC1CCOCC1)CC2)C1CCC1.O=C(O)C(F)(F)F | -3.322
25 | CCc1nc(C)c(CN2CCOC(Cc3ccccc3Cl)C2)[nH]1 (stereo unspecified) | 16.37
26 | CCN(C)C1COC2(CCN(C(=O)c3ccc(Cl)cc3)CC2)C1.O=C(O)C(F)(F)F (stereo unspecified) | -12.32
27 | Cc1ccccc1C(=O)Nc1cnn(CC(=O)NC2CCCC2)c1 | -2.578
28 | Cc1occc1C(=O)N1CC[C@@H](N2CCOCC2)[C@@H]1Cc1ccccc1 | 5.558
29 | O=C(N1CCN(c2ccccc2O)CC1)C1(O)Cc2ccccc2C1 | -7.176
30 | CC(=O)N1CCC(c2noc(C3CCC(=O)N3)n2)CC1 (stereo unspecified) | 120.5
31 | CC(=O)N1C[C@@H]2C(=O)N(C)C3(CCN(C(=O)C(C)C)CC3)[C@@H]2C1 | -11.94
32 | Cc1ccc(CCNC(=O)N2CCCC(Cc3nccn3C)C2)cn1 (stereo unspecified) | -1.285
33 | O=S(=O)(Cc1ccccc1)NCc1ccco1 | 0.9463
34 | Cc1noc(Cl)c1CC(=O)N1CCCC(n2cccn2)C1 (stereo unspecified) | -0.9782
35 | CCOCC(=O)N1CCc2nc(C)nc(NC(C)C)c2CC1 | 81.04
36 | CCc1nn(C)c(Cl)c1CN1C[C@@H](NC(=O)N(C)C)[C@H](C(C)C)C1 | 3.461
37 | CC(C)c1nnc(CNc2nc(-c3cccnc3)nc3c2CCC3)n1C | 6.162
38 | Cc1nc(CN2C(=O)C[C@@H]3[C@@H]2CCN3Cc2cnn(C)c2)cs1 | 96.83
39 | CCN(CCn1cccn1)Cc1nc(-c2ccccc2F)oc1C | 1.604
40 | Fc1cccc(CN2CCO[C@H]3[C@@H](OCc4ccccn4)CC[C@@H]32)c1 | 10.15
41 | COc1ccc(NC(=O)C2CC2)cc1OCc1cccnc1 | -2.646
42 | Cc1oc(C(=O)Nc2cccc(Cl)c2C)cc1S(N)(=O)=O | 64.05
43 | CC(CNC(=O)CCCc1ccccn1)c1ccsc1 (stereo unspecified) | 1.971
44 | CCC(C)(NCC(N)=O)c1nccs1 (stereo unspecified) | -7.734

Row | Structure (SMILES) | Percent Effect [%]
45 | Cc1occc1C(=O)N1CCCN(Cc2ncc(Cl)n2C)CC1 | 3.419
46 | Cc1c(C)n(CC(O)CN2CCC(C)CC2)c2c(Cl)cccc12 (stereo unspecified) | -13.14
47 | CC(C)C1=NOC(c2nc(Cc3ccccc3)no2)C1 (stereo unspecified) | -12.61
48 | Cn1cc(Cl)c(C(=O)N2CCCN(C3Cc4ccccc4C3)CC2)n1 | 3
49 | CC(c1cccnc1)N1CCN(CCCC#N)CC1 (stereo unspecified) | -7.077
50 | CCc1noc(C(C)N2CCCN(Cc3noc(C4CC4)n3)CC2)n1 (stereo unspecified) | 8.614
51 | COCC(=O)N1Cc2nccn2CC(COc2cccnc2)C1 (stereo unspecified) | 115.8
52 | CCS(=O)(=O)N(C)C1CCN(C(=O)c2ccc(C)c(C)c2)CC1 | -2.68
53 | Cc1cnc(C(=O)N2CCC3(CC2)C(=O)NCCN3CC(C)C)cn1 | 4.389
54 | O=C(O)C1(O)CCN(c2ccc3cccc(Cl)c3n2)CC1 | 102.6
55 | O=c1ccc(-n2ccnc2)nn1CCNS(=O)(=O)c1ccc(Cl)s1 | 9.208
56 | O=C(O)CCC(=O)N1CCC(c2noc3cc(F)ccc23)CC1 | 117.2
57 | Cc1ccc(NC(=O)N(C)CC(O)COCCOC(C)C)c(Br)c1 (stereo unspecified) | -14.49
58 | CC(=O)Nc1nc(C(=O)N2CCCC(n3cncn3)C2)cs1 (stereo unspecified) | 110.6
59 | CCn1nc(C)c(CNCCn2cc(C)cn2)c1C | -3.614
60 | Cn1ncc(NC(=O)c2noc3c2CCCC3)c1C(=O)N1CCCCC1 | 98.83
61 | Cc1ccccc1N1CCN(C(=O)CSc2ccncc2)CC1=O | -3.872
62 | O=C(c1ccccc1-c1ccccc1)N1CCOC2(CNCCOC2)C1 (stereo unspecified) | -21.41
63 | COC(=O)c1cccn1C1CCN(C(=O)c2cc(F)ccc2F)CC1 | 16.29
64 | Cc1ccc(CN2CCC3(CCCN(S(C)(=O)=O)C3)C2)o1 (stereo unspecified) | -14.58
65 | CCN(C)C(=O)c1cc(-c2ccn(C(C)C)n2)n2ccccc12 | 6.69
66 | CC(C)(C)c1cc(C[C@H]2CNCC[C@H]2CC(=O)NCc2cccs2)no1 | 1.711

— ChEMBL document CHEMBL3988442, “University of Dundee, Small-Polar-MMV Screening Library” (2021)
